The whole screen tested about 53,000 sequences, of which about 3,700 (7%) were called active.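 How the source made its calls: active means gene knockdowns whose robust z-score for IL-1 alpha signal is at least 2 or at most -2, so actives lie on both sides; inactive means the rest.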 The full list was thinned out, with actives kept by preference.
experiment: Components of the Cytosolic LPS Sensing Pathway: Gene Identification via Genome-wide siRNA Screen; settings: RAW264.7 macrophages, IL-1a HTRF, actives lie on both sides, screened at 100 nM (by protocol), cells primed 5 h with Pam3CSK4 first;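 further: robust z of the log signal after scaling to non-targeting control siRNA wells of the plate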
In short: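 Supernatant IL-1a by HTRF from RAW264.7 cells primed with Pam3CSK4 (5 hours) and transfected with LipidA (24 hour) after 48h siRNA knockdown at 100 nM; cell viability checked with CellTiter-Glo.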

z-score, active:
UGUGGUGAACCCAAUGCACTT against Klk1b22 -3.28
GGUCCUGACUGGAUACCUGTT against Ece1 4.19
GGAGAAAAUAAGCUGGUAGTT against Slc35f1 3.42
CCAUGACACUCAUUCCCAGTT against Tbc1d7 -2.64
GGUGAUAACUCCGGGCCAATT against Fam3b 2.32

z-score, inactive:
GGUUAUGCCUUCAGUGAAGTT against Prep -0.14
GGAGCUCUCAUCCUACUAUTT against Eif4ebp3 -0.0855
CUUUUGUAAAGCCUUCCACTT against Zfp708 -0.259
GGUUUUAGAAUUCUGGACGTT against Plppr2 0.243
GCAUUAUGGAAAGUUGGAGTT against Gabra4 0.915
GCAGUGUCCAAAGCACUUUTT against Slc6a9 -1.14
GGUAUUAGCAAUUUUCUGGTT against Olfr619 -0.681
GGUGGAAGAUUAGUGACUUTT against Trim38 1.63
GCAUUUCCCAGCCUGAUACTT against Aif1l -0.584
CGCCAUAGUUGGUUUUGUUTT against Scamp4 1.2
GCCUUCUUAACUUCAUCACTT against Taar5 1.16
GGCCACAGGAAGUCAGUUATT against Gsk3b -1.23
GGUUUGUUUUCAGAUGAAGTT against Washc2 0.155
GGCUUUUCGUUGUAAAUCATT against 9930111J21Rik2 0.735
GGCCUCAGACCUUCUAUGATT against Mtap -0.149
CCUGAUCAACAAACCGGAUTT against Rfxank 1.29
GGAAUCGAAACCAAUGUGUTT against Il1rl2 -0.471
CGGACAAGUGUUUUUCGUUTT against Wwox 0.315
CGAUAUUUGGUGUGAAAUGTT against Tmem70 -0.609
GGGUCUAUCAGCUACAUCATT against Acsl6 -1.28
UUACUGGUUGCUGUUGUGGTT against Alyref 1.35
GAGAUAAGAUGGGAAAAAATT against Ssbp2 -0.338
GGAGAUGCUCAUUUUGAUUTT against Mmp8 1.76
GGGUUUUGGAUGGCGAAUATT against Lgals7 -0.0835
